Experimental data reported in the supplement of paper PMC4962491.
± gives the standard deviation of the averaged measurements.

Tested on: FaDu
Experiment: mitochondrial oxygen consumption rate normalised to cell number, Z score vs plate DMSO wells; higher = higher oxygen consumption (negative = OCR reduction)
Settings: treatment time 24 h, assay medium: 5 mM glucose, 5 mM pyruvate, 4 mM glutamine
Experimental: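 Secondary screen: FaDu cells were incubated 24 h with the top 130 primary hits at 0.08, 0.4, 2 or 10 uM. Mitochondrial-specific OCR (basal minus antimycin A) was measured on a Seahorse XF96 in medium with 5 mM glucose, 5 mM pyruvate and 4 mM glutamine and normalised to Hoechst cell number. OCR score = (OCR - mean of plate DMSO wells) / SD of plate DMSO wells. Three repeats.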
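Note: compound exposure in DMEM (4 mM L-glutamine, 5 mM glucose), antimycin A injected at 2 µM after the basal reading and its residual OCR subtracted from basal.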

Row | SMILES | mitochondrial oxygen consumption rate normalised (0.08 µM) | mitochondrial oxygen consumption rate normalised (0.4 µM) | mitochondrial oxygen consumption rate normalised (2 µM) | mitochondrial oxygen consumption rate normalised (10 µM)
1 | CCCCCCCCCCCCCCCC[N+](C)(C)C | 0.46 ± 0.86 | -0.326 ± 1 | -10.1 ± 0.48 | –
2 | Oc1c(Br)cc(Br)c2cccnc12 | 0.816 ± 1.4 | 1.29 ± 1 | -0.243 ± 2.5 | -3.74 ± 2
3 | c1ccc2c(c1)CCCC2C1=NCCN1 (configuration not stated) | -1.42 ± 2.7 | -0.536 ± 1.1 | -0.793 ± 1 | -0.259 ± 1
4 | CCN(CC)CCOC(=O)C(c1ccccc1)C1CCCCC1 (configuration not stated) | 0.349 ± 1.2 | 1.06 ± 1 | 1.23 ± 0.9 | 1.37 ± 1.6
5 | Nc1ccc2cc3ccc(N)cc3nc2c1 | 0.988 ± 0.79 | 1.43 ± 0.73 | -2.56 ± 1.5 | -6.68 ± 1.4
6 | C[C@]12CC[C@@H]3c4ccc(O)cc4CC[C@H]3[C@@H]1CC[C@@H]2OC(=O)CCC1CCCC1 | 0.0173 ± 1.4 | 0.582 ± 0.51 | 0.375 ± 0.83 | -0.125 ± 1.5
7 | COc1cccc2c1C(=O)c1c(O)c3c(c(O)c1C2=O)C[C@@](O)(C(=O)CO)C[C@@H]3O[C@H]1C[C@H](N)[C@@H](O)[C@H](C)O1 | -0.0709 ± 0.37 | 1.4 ± 1 | 1.18 ± 1.4 | 1.58 ± 2.4
8 | CCCCCC(=O)O[C@]1(C(C)=O)CC[C@H]2[C@@H]3CCC4=CC(=O)CC[C@]4(C)[C@H]3CC[C@@]21C | 0.448 ± 1.4 | 0.998 ± 0.5 | 0.00301 ± 1.9 | -3.48 ± 1.8
9 | Cc1cc(CC(C)CC(C)(C)C)n(O)c(=O)c1 (configuration not stated) | 0.0907 ± 1.2 | 0.402 ± 0.1 | -4.87 ± 1.5 | –
10 | O=c1cc[nH]c(=S)[nH]1 | -0.646 ± 1.9 | 1.11 ± 0.98 | -0.279 ± 2.5 | 0.14 ± 2.1
11 | N=C(N)NC(=N)NCCc1ccccc1 | 0.684 ± 1.6 | 0.605 ± 0.9 | -0.479 ± 0.84 | -5.11 ± 1.6
